Assay [1] addresses Lysosomal acid glucosylceramidase (Homo sapiens) (UniProt P04062). The assay can be described thus: Glucocerebrosidase-p2 (AID 348; in the data active = potency below about 10 µM; note: potency is the fitted concentration of half-maximal effect). To be noted: purified GBA, blue fluorogenic substrate, 40 min. In outline: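 Normal human glucocerebrosidase (0.2 nM) with blue fluorogenic substrate (80 uM final) in citrate/phosphate pH 5.9 with 10mM sodium taurocholate, 0.01% tween-20; 40 min RT, NaOH/glycine stop; fluorescence Ex 365/Em 440; AC50 from a titration from 0.6 nM upwards.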

The nature of assay [2]: AP1 Signaling Pathway (AID 357). Note: % is set by controls: 0 for no effect and ±100 for the full control effect. The following applies: ME-180 AP-1-bla reporter, EGF-induced, beta-lactamase ratio, 5 h; at 7.69 µM (top of the series) unless noted. In short, it runs like this: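 Modulation of EGF-driven AP-1 transcription was assessed with a beta-lactamase reporter in ME-180 cells. Compound and EC50 EGF were co-incubated 5 hours at 37 °C before 2.5-hour CCF4 loading at room temperature and dual-emission reading.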

The target in assay [3] is Cytochrome P450 1A2 (Homo sapiens) (UniProt P05177). Nature of the assay: p450-cyp1a2 (AID 410; calls by dose curve; note: potency is the fitted concentration of half-maximal effect;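 for activity change, negative = inhibition: -100% = full effect of reference inhibitor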). The following applies: recombinant CYP1A2, luciferin-ME demethylation, luminescence; series mostly up to 11.4 µM. In outline: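 Read-out is luminescence from luciferin produced by CYP1A2 demethylation of Luciferin-ME (100uM, at Km). Detection reagent stopped the 60 min NADPH-dependent reaction; signals were normalized to 57 uM furafylline.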

A short description of assay [4]: NFAT Signaling Pathway (AID 444).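 Note: carbachol stimulus at about its EC50 of 1 µM final; % is set by controls: 0 for no effect and ±100 for the full control effect.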 The following applies: Jurkat NFAT-bla M1, carbachol, beta-lactamase ratio, 5 h; at 7.69 µM (top of the series) unless noted. In outline: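 Jurkat cells carrying an NFAT-driven β-lactamase reporter and co-transfected muscarinic M1 receptor were treated with compound plus carbachol (1 uM final, an EC50 level) for 5 h at 37 °C. CCF4 loading followed for 1 h at RT; 460/530 nm ratio gave %activity.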

Assay [5] can be described thus: Stat Signaling Pathway (AID 446).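 Note: ME-180 cervical cancer cells given 40 pM IL-6 alongside compound; SIE-controlled beta-lactamase reporter measured as 460/530 nm FRET emission ratio; % is set by controls: 0 for no effect and ±100 for the full control effect.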 The following applies: ME-180 (cervical carcinoma) SIE beta-lactamase reporter, IL-6 stimulated, 5 h; at 7.69 µM (top of the series) unless noted. In outline:
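Emission at 460 and 530 nm (excitation 405 nm) reports SIE-controlled beta-lactamase in ME-180 cells. Cells received compound with 40 pM IL-6 for 5 hrs at 37 C; data scaled between 300 pM IL-6 and 125 nM JAK-inhibitor controls.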

In assay [6] the target is Glucocorticoid receptor (Homo sapiens) (UniProt P04150). Nature of the assay: GR-GFP Redistribution (AID 450;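 active = compounds whose dose series gives a full or clear partial fitted curve of increased nuclear translocation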; note: potency is the fitted concentration of half-maximal effect). To be noted: U2OS GR-GFP nuclear translocation, laser cytometry, 2 h.
Assay [7] has the same target. Nature of the assay: GR-EFC Redistribution (AID 451; calls by dose curve; note: potency is the fitted concentration of half-maximal effect). To be noted: CHO-K1 GR-EFC translocation, beta-gal luminescence, 2 h. In outline: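 CHO-K1 cells stably expressing nuclear-localized β-gal enzyme acceptor and GR fused C-terminally to the enzyme donor fragment; ligand-driven nuclear translocation restores β-gal by complementation. Compounds titrated up to 46 uM final, 2 h at 37 °C; luminescence read.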

In assay [8] the target is Mitogen-activated protein kinase 10 (Mus musculus) (UniProt Q61831). The assay can be described thus: JNK3 AlphaScreen Assay (AID 530).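 Note: kinase came from lysate of stimulated human HepG2 cells; signal reports phosphorylation of biotinylated GST-cJun 1-79 at Ser73 with 10 µM ATP; % is set by controls: 0 for no effect and ±100 for the full control effect.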 The following applies: JNK3 lysate, c-Jun phosphorylation; series mostly up to 11.4 µM. In outline:
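Biotinylated GST-cJun(1-79) served as substrate for JNK3 in HepG2 lysates stimulated with IL-1beta and TNF-alpha. ATP was 10 uM final, pH 7.6. Ser73 phosphorylation was quantified by AlphaScreen (680 nm excitation).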
(In general: In Alpha technology, singlet oxygen from a donor bead excites a nearby acceptor bead.)

The target in assay [9] is 3',5'-cyclic-AMP phosphodiesterase 4B (Homo sapiens) (UniProt Q07343). Nature of the assay: qHTS Assay for Inhibitors of PDE-IV (AID 607; active = well fitted activation curve with a large enough effect in the main read-out, with a control signal flat, not every such curve was filed as active; note: % of control where 0% means no effect). To be noted: HEK293 ACTOne CNG channel cells, membrane potential fluorescence; series mostly up to 22.9 µM. In outline: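 The readout is membrane depolarisation from a cAMP-sensing CNG channel, detected with a potential dye at ex 535/em 590. Cells were HEK293-derived (endogenous PDE-IV) at 1000 cells/well, titrated up to 22.9 uM final.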

For assay [10], the target named is Cytochrome P450 2C19 (Homo sapiens) (UniProt P33261). Nature of the assay: qHTS Assay for Inhibitors and Substrates of Cytochrome P450 2C19 (AID 899; active = well fitted inhibition curve with a large enough effect; note: nearly all actives have a fitted effect of over 60% in size; note: potency is the fitted concentration of half-maximal effect). To be noted: recombinant CYP2C19, luciferin-H EGE luminescence; series mostly up to 11.4 µM. In outline: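 In 50mM KPO4, the reaction held 5nM enzyme and KM-level (10uM) Luciferin-H EGE; it ran 60 min at 37C after NADPH regeneration and a 10 min compound preincubation. Luminescence values were scaled to 57uM ketoconazole as complete inhibition.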
On the technique in general: In qHTS, concentration-response curves come from the screen itself.

Assay [11] concerns the target Cytochrome P450 2D6 (Homo sapiens) (UniProt P10635). Nature of the assay: qHTS Assay for Inhibitors and Substrates of Cytochrome P450 2D6 (AID 891; active = well fitted inhibition curve with a large enough effect; note: nearly all actives have a fitted effect of over 60% in size; note: potency is the fitted concentration of half-maximal effect). To be noted: recombinant CYP2D6, luciferin-ME EGE luminescence; series mostly up to 11.4 µM. In short, it runs like this: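 Luminescent read-out of luciferin formed by 5 nM human CYP2D6 demethylating 30 uM Luciferin-ME EGE (Km level) over 60 min at room temperature after NADPH regeneration addition. Data normalized to full inhibition by 1.43 uM quinidine.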

Each structure is given as a SMILES string. Unmarked numbers belong to inactive results. Results filed as inconclusive are left out. Active and inactive are the calls of the source. Unless noted, calls come from the whole dose curve; as a rule, active = well fitted curve in either direction with a large enough effect (not every such curve was filed as active); inconclusive = small, poorly fitted or top-dose-only effect, or another doubt; inactive = flat fitted curve, though single readings scatter.

Chain of Glucocorticoid receptor (Homo sapiens) (P04150 whole entry, looked up, the tested form may be a part): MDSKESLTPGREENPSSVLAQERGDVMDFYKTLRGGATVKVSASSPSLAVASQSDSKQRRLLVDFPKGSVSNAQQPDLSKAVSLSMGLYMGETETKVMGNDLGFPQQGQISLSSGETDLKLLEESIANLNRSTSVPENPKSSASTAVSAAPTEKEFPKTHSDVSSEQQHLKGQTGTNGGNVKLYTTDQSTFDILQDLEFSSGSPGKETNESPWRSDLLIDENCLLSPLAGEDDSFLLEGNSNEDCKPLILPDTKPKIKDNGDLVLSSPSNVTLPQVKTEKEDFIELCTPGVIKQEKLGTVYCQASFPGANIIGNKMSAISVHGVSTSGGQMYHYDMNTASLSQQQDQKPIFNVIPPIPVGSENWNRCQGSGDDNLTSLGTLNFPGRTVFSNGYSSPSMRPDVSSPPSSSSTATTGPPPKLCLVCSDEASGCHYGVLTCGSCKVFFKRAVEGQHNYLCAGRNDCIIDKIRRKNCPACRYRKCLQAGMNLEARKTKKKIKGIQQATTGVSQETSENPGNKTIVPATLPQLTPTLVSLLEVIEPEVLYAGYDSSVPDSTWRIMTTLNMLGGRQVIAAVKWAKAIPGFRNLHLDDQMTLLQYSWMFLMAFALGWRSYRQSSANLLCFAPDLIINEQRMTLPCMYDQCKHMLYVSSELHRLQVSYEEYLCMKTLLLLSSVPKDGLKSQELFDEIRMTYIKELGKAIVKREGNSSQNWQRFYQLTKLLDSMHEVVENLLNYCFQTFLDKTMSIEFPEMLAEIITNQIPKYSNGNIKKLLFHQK
Chain of 3',5'-cyclic-AMP phosphodiesterase 4B (Homo sapiens) (Q07343 whole entry, looked up): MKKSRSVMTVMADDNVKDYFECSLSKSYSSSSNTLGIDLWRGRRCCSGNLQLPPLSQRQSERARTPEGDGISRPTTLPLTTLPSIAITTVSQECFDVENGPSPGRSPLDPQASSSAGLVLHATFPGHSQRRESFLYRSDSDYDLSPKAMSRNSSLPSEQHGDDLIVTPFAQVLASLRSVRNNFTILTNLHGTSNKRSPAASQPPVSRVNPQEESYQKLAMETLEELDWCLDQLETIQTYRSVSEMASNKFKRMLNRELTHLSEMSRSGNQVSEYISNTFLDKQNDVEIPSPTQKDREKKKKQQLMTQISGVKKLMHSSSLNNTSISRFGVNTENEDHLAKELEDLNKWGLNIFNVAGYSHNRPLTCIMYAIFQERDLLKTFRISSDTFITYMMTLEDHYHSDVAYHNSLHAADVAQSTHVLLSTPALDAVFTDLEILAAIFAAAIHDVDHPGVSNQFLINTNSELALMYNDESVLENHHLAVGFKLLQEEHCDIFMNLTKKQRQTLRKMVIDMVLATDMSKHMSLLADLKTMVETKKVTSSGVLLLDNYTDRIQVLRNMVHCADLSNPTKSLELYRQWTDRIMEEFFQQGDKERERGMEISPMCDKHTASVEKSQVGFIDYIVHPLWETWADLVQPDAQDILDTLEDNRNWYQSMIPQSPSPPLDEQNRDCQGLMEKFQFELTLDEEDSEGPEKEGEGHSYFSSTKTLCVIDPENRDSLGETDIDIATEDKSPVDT
Chain of Cytochrome P450 1A2 (Homo sapiens) (P05177 whole entry, looked up): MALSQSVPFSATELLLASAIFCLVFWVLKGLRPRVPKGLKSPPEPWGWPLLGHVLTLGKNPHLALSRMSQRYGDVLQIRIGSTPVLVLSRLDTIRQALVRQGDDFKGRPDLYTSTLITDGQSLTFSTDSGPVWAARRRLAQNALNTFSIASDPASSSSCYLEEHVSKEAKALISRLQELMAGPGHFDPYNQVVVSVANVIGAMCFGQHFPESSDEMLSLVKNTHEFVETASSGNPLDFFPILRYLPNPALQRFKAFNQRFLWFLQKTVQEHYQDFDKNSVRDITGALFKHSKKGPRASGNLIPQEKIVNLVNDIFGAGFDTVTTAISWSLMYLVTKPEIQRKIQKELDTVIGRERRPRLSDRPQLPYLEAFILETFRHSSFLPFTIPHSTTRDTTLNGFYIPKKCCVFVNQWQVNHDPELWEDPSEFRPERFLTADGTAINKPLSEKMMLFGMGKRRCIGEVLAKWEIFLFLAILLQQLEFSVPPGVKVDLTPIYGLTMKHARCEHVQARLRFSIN
Chain of Lysosomal acid glucosylceramidase (Homo sapiens) (P04062 whole entry, looked up): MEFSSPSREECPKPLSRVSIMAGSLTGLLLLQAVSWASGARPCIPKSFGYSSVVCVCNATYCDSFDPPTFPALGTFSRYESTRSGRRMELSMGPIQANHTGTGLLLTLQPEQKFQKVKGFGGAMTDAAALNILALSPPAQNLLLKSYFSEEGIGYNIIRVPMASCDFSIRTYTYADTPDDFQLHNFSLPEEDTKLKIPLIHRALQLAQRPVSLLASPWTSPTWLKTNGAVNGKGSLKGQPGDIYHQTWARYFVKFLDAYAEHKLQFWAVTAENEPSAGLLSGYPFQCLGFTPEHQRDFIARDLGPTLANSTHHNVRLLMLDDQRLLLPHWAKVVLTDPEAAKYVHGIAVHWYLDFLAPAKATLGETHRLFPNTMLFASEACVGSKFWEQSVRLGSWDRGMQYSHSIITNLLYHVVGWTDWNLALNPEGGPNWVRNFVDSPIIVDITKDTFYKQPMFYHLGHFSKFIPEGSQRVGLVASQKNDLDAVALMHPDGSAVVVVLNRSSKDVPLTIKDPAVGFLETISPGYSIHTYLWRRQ
Chain of Cytochrome P450 2C19 (Homo sapiens) (P33261 whole entry, looked up): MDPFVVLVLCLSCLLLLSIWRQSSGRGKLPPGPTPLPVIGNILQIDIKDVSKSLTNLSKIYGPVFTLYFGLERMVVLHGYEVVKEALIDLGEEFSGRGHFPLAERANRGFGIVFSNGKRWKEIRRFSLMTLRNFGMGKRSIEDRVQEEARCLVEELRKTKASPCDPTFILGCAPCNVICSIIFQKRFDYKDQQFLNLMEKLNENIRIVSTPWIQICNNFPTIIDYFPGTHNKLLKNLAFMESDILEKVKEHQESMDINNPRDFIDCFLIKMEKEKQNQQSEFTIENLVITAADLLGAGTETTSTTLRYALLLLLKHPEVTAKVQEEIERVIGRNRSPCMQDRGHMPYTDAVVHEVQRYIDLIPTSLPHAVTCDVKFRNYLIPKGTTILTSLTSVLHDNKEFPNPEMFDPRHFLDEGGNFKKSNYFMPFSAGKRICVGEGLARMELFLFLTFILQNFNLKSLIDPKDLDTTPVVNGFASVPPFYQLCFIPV
Chain of Cytochrome P450 2D6 (Homo sapiens) (P10635 whole entry, looked up): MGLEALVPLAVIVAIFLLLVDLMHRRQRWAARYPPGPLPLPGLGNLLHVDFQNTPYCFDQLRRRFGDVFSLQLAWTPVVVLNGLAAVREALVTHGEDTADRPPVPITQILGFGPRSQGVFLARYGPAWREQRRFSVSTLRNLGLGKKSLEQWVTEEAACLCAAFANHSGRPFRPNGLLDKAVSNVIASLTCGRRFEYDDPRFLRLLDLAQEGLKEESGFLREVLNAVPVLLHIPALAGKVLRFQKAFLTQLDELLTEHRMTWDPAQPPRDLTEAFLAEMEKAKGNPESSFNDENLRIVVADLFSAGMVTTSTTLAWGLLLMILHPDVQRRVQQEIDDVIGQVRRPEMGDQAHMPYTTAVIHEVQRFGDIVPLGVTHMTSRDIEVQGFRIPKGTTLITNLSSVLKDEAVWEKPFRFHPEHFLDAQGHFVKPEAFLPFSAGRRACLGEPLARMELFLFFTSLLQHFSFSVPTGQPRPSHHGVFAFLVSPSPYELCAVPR

In the case of `O=C1c2ccccc2C(=O)N1CCCSc1ccccc1`, the Potency in assay [1] was above 11.4 µM; in assay [3], 1 µM (active); in assay [6], above 46 µM; in assay [7], above 9.22 µM; in [10], 0.631 µM (active). Besides, the activity change, negative = inhibition in assay [2] is -13.4%; in assay [4], 1.88%. The activity, negative = inhibition in assay [5] is -7.77%. The Potency result in [8] and in [9] was “inactive” each time.

For `CC(C)CNC(=O)O`, the Potency was above 11.4 µM in assay [1], above 46 µM in assay [6] and above 9.22 µM in [7]. Also, the activity change, negative = inhibition in assay [2] was 8.49%; in [4], 0.858%. The Potency entry in assay [3], in [8], in assay [9], in assay [11] and in [10] was “inactive” in each case. Moreover, the activity, negative = inhibition in [5] was 3.89%.

For `C/C(=N\NC(=O)c1ccncc1)c1ccc2ccccc2c1O`, the Potency in [1] is above 11.4 µM; in assay [3], 3.98 µM (active); in assay [6], above 46 µM; in [7], above 9.22 µM; in assay [10], 0.501 µM (active). In addition, the activity change, negative = inhibition in assay [2] was 7.91%; in assay [4], -7.25%. In addition, the activity, negative = inhibition in assay [5] is -3.43%. For the same compound, the Potency entry in [8] and in [9] was “inactive” each time.

For the compound `Clc1ccc(-c2nnc(-c3cccc4ccccc34)o2)cc1Cl`, the Potency in [1] was above 11.4 µM; in assay [3], 2 µM (active); in [6], above 46 µM; in assay [7] it was above 9.22 µM. In addition, the activity change, negative = inhibition in assay [2] is -2.21%; in assay [4], 18.6%. In addition, the activity, negative = inhibition in assay [5] is 10.3%. In addition, the Potency result in [8], in assay [9] and in assay [10] was “inactive” throughout.

`O=C(O)C/C(=C\c1ccco1)C(=O)O`: the values for the Potency in [1], in assay [6] and in assay [7] were above 11.4 µM, above 46 µM and above 9.22 µM, respectively. The activity change, negative = inhibition in [2] was 8.65%; in assay [3] it was -11.8% [at 2.29 µM]; in assay [4], 9.1%. Further, the activity, negative = inhibition in assay [5] is 7.2%. Besides, the Potency entry in [8], in [9] and in assay [10] was “inactive” in each case.

As for `S=C(Nc1ccc2cn[nH]c2c1)Nc1ccc2cn[nH]c2c1`, the Potency is above 11.4 µM in assay [1]; 0.126 µM (active) in [3]; above 46 µM in assay [6]; above 9.22 µM in assay [7]; 2 µM (active) in assay [11]. Also, the activity change, negative = inhibition in assay [2] was -15%; in assay [4], 19.4%. Also, the activity, negative = inhibition in assay [5] was 1.71%. Further, the Potency entry in assay [8] and in assay [9] was “inactive” throughout.

Regarding `Oc1c(Br)cc(Br)cc1CN(Cc1cc(Br)cc(Br)c1O)C1CCCCC1`, the Potency in [1] was above 11.4 µM; in assay [3], 3.16 µM (active); in [6] it was above 46 µM; in [7], above 9.22 µM; in assay [11], 0.251 µM (active); in [10] it was 0.316 µM (active). The activity change, negative = inhibition is 6.04% in assay [2] and 5.11% in assay [4]. Besides, in assay [5], the activity, negative = inhibition is -17.9%. The Potency result in [8] and in [9] was “inactive” in each case.

In the case of `Cn1c(=O)c2c(nc(NCCNc3nc4c(c(=O)n(C)c(=O)n4C)n3C)n2C)n(C)c1=O`, the values for the Potency in assay [1], in assay [6] and in assay [7] were above 11.4 µM, above 46 µM and above 9.22 µM, respectively. For the same compound, the results for the activity change, negative = inhibition in [2] and in [4] were 4.17% and 8.54%, respectively. Further, the Potency entry in assay [3], in assay [8], in assay [9] and in assay [10] was “inactive” throughout. Further, in assay [5], the activity, negative = inhibition is 14.6%.

`CC[C@@]1([N+](=O)[O-])C[C@H]2C=C[C@@H]1C2`: the Potency in assay [1] was above 11.4 µM; in [6], above 46 µM; in [7], above 9.22 µM. Further, the figures for the activity change, negative = inhibition in assay [2], in assay [3] and in assay [4] were 9.4%, -12.9% [at 2.29 µM] and 4.68%, respectively. Further, in assay [5], the activity, negative = inhibition was 3.53%. The Potency entry in [8], in assay [9], in assay [11] and in assay [10] was “inactive” throughout.

Turning to `O=C(O)CC1(C(=O)O)CCCCC1`, the Potency in assay [1] was above 11.4 µM; in [6], above 46 µM; in assay [7], above 9.22 µM. The results for the activity change, negative = inhibition in [2], in assay [3] and in [4] were -1.19%, 5.1% [at 2.29 µM] and 7.95%, respectively. Moreover, the activity, negative = inhibition in assay [5] is 1.85%. Besides, the Potency entry in assay [8], in assay [9], in assay [11] and in assay [10] was “inactive” in each case.

For the compound `Nc1ccn([C@H]2O[C@@H](COP(=O)(O)O)[C@@H](O)[C@H]2O)c(=O)n1`, the Potency in assay [1] is above 11.4 µM; in assay [6] it was above 46 µM; in assay [7], above 9.22 µM. In addition, the figures for the activity change, negative = inhibition in assay [2] and in assay [4] were 5.49% and 12.4%, respectively. For the same compound, the Potency result in [3], in [8], in [9] and in [10] was “inactive” throughout. For the same compound, the activity, negative = inhibition in [5] was 4.03%.

Regarding `N=C(c1ccc2ccccc2c1)c1ccccc1Cc1ccccc1`, the Potency in assay [1] is above 11.4 µM; in [3], 0.501 µM (active); in assay [6], above 46 µM; in [7], above 9.22 µM; in [10], 3.98 µM (active). Moreover, the activity change, negative = inhibition is 0.881% in [2] and -18% in [4]. In assay [5], the activity, negative = inhibition is -1.68%. Further, the Potency result in assay [8] and in assay [9] was “inactive” in each case.

Regarding `COc1ccc(-c2cc([C@H](O)[C@@H]3CCCCN3)c3ccccc3n2)cc1`, the Potency in assay [1] is above 11.4 µM; in [6], above 46 µM; in assay [7] it was above 9.22 µM; in [11], 3.16 µM (active); in assay [10], 3.98 µM (active). Moreover, the activity change, negative = inhibition is 27.7% in assay [2], -11% [at 2.29 µM] in [3] and 23.2% in assay [4]. Also, the activity, negative = inhibition in assay [5] is 2.85%. In addition, the Potency entry in assay [8] and in assay [9] was “inactive” each time.

Turning to `O=C(O)c1nn(-c2ccccc2-c2n[nH]c(=O)[nH]c2=O)c(=O)[nH]c1=O`, the values for the Potency in assay [1], in assay [6] and in assay [7] were above 11.4 µM, above 46 µM and above 9.22 µM, respectively. For the same compound, the activity change, negative = inhibition in assay [2] is 1.66%; in [4], 18.8%. The Potency result in assay [3], in [8], in assay [9] and in assay [11] was “inactive” throughout. Moreover, the activity, negative = inhibition in assay [5] is 6.32%.
